# Compounds without any hit were thinned out: in the full panel of roughly 83,000, 20% have a hit.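 Method: cells in 96-well plates; compound added at one concentration; 48 h incubation; percent growth measured; values under 10 scored active.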 Active and inactive are the calls of the source.
# Tested on: HL-60(TB) leukemia
# Experiment: NCI-60 one-dose screen, 48 h (100 = growth as untreated, 0 = no growth, -100 = all killed)
# Settings: 10 µM unless noted
row,SMILES,growth
1,C#CCOc1ccc2ncnc(Nc3cccc(NC(=O)C=C)c3)c2c1,63.1% (inactive)
2,C/C=C/C(=O)OCCCCCCCCCCCC,85.2% (inactive)
3,COC(=O)[C@H](Cc1cnc[nH]1)NC(=O)[C@@H](NC(=O)Nc1cc(C(F)(F)F)cc(C(F)(F)F)c1)C(C)C,-62.5% [100 µM] (active)
4,Nc1nc2ccc(-c3nc4ccc5[nH]ncc5c4c4c3CCCC4)cc2s1,94.7% (inactive)
5,N#Cc1c(O)c2c(c(O)c1C#N)C(=O)c1ccccc1C2=O,-38.1% (active)
6,Cc1ccc(C(O)C2=CC(=O)c3ccccc3C2=O)cc1 (centres undefined),92.1% (inactive)
7,O=C(O)C1C(c2ccccc2)c2ccccc2C(O)C1CO (centres undefined),102% (inactive)
8,O=S(=O)(Nc1ccc(-c2nc(-c3cccc(OCCN4CCOCC4)c3)c(-c3ccnc(Br)c3)[nH]2)cc1)c1ccccc1,-2.01% (active)
9,CCN(CC)CCNC(=O)c1cn2ncnc(Oc3ccc(NC(=O)Nc4ccc(Cl)c(C(F)(F)F)c4)c(F)c3)c2c1C,-45% (active)
10,COc1cc2c(cc1-c1c(C)noc1C)ncc1nc(C3CCOCC3)n([C@H](C)COC(F)F)c12,27.5% (inactive)
11,COc1ccc(-c2nc(N/N=C/c3c[nH]c4ccccc34)nc(N3CCOCC3)c2C#N)cc1,47.9% (inactive)
12,Cc1nc2ccccc2c(/C=C/c2ccc(Cl)cc2)c1C(=O)/C=C/c1ccc(F)cc1,-7.94% (active)
13,C=CCN=c1sc2c(n1NC(=O)c1cc3ccc1CCc1ccc(cc1)CC3)C(=O)c1ccccc1C2=O,-20.1% (active)
14,O=C(C[n+]1ccccc1)c1ccc2ccccc2c1,101% (inactive)

# — PubChem BioAssay (NCI)
